Source: PubChem BioAssay (NCATS)
Inconclusive results are not listed. A number with no mark means an inactive call. The source made the active and inactive calls. Calls follow the shape of the dose curve; as a rule, active = well fitted inhibition curve with a large enough effect; inconclusive = small, poorly fitted or top-dose-only effect; inactive = flat fitted curve, though single readings scatter.

What follows are compounds tested against Voltage-gated inwardly rectifying potassium channel KCNH2 (Homo sapiens) (UniProt Q12809) (assay: qHTS Assay for Small Molecule Inhibitors of the Human hERG Channel Activity (AID 588834;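 also: lower thallium flux fluorescence means stronger hERG block; nearly all actives have a fitted effect of over 50% in size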; as to activity change, negative = inhibition: top concentration of the series differs between compounds)). Conditions: U2OS BacMam hERG, FluxOR thallium flux fluorescence; series mostly up to 46.1 µM; activity change, negative = inhibition: at the top concentration.
Voltage-gated inwardly rectifying potassium channel KCNH2 (Homo sapiens), sequence (Q12809 whole entry, looked up): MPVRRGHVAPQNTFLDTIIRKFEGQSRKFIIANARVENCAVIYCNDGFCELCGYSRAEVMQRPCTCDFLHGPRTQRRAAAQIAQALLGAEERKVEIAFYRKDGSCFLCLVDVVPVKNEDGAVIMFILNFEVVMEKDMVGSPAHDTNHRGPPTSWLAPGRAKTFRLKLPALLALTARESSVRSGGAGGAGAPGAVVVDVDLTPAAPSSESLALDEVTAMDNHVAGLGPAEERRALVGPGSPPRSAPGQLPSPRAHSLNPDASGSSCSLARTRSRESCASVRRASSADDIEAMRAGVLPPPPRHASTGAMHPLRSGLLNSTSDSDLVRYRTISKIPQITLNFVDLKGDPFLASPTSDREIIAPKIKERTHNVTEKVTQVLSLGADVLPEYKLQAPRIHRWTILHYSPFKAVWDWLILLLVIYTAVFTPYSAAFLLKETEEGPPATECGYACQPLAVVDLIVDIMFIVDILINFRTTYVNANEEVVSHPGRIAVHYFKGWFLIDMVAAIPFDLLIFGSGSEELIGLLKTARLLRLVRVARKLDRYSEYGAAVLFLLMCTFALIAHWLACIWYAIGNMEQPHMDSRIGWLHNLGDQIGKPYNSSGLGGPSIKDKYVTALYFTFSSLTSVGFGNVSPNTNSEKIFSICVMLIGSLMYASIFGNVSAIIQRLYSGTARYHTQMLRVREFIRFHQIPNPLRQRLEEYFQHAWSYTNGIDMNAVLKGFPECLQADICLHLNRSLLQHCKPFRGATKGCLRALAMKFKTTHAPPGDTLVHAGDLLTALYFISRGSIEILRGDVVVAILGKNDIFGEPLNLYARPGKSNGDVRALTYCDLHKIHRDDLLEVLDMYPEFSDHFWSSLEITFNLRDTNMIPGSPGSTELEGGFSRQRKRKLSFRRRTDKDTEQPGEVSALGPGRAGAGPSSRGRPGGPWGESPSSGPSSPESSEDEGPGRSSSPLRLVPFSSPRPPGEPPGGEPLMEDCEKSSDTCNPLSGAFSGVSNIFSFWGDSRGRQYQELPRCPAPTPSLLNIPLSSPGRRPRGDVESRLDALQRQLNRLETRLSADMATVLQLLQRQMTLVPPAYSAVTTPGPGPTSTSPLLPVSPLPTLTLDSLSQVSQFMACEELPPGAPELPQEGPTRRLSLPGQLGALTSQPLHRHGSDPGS
In short: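 Thallium-flux (FluxOR) read-out on FDSS: fluorescence read 10 s before and 2 min after stimulation buffer. hERG-BacMam-transduced U2OS cells, compound exposure about 10 min. AC50 by standard Hill equation.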
% is scaled to controls: 0 for no effect and ±100 for the full control effect; potency is read from the fitted curve at half-maximal effect.

Compound | Potency | activity change, negative = inhibition
C=CCN1CC[C@]23c4c5ccc(O)c4O[C@H]2/C(=N/NC(=O)c2ccccc2)CC[C@@]3(O)[C@H]1C5 | 3.16 µM (active) | 
[S]=[Sb](=[S])[S][Sb](=[S])=[S] |  | -4.06%
Cc1[nH]c2ccc(O)cc2c1CCN |  | 0.774%
NCC[C@H](O)C(=O)N[C@@H]1C[C@H](N)[C@@H](O[C@H]2O[C@H](CN)[C@@H](O)[C@H](O)[C@H]2N)[C@H](O[C@@H]2O[C@H](CO)[C@@H](O)[C@H]2O)[C@H]1O |  | 20.8% [at 20.6 µM]
OC[C@@H](O)[C@H]1O[C@@H]2O[C@@H](C(Cl)(Cl)Cl)O[C@@H]2[C@H]1O |  | -1.92%
NC(=O)CI |  | 22.4%
NC(Cc1cc(O)c(O)cc1O)C(=O)O (stereo unspecified) |  | 3.54%
CC(C)NP(=O)(NC(C)C)OP(=O)(NC(C)C)NC(C)C |  | 3.62%
Cc1c2ccncc2c(C)c2c1[nH]c1ccccc12 | 20 µM (active) | 
C[N+]1(C)CCN(c2ccccc2)CC1 |  | 12.7%
C#CCN1CC(=O)N(COC(=O)C2C(C=C(C)C)C2(C)C)C1=O (stereo unspecified) |  | 5.66%
C=CCN1C[C@@H](C)N([C@H](c2ccc(C(=O)N(CC)CC)cc2)c2cccc(OC)c2)C[C@@H]1C | 4.47 µM (active) | 
NC(CCCCCP(=O)(O)O)C(=O)O (stereo unspecified) |  | 4.45%
CCCN(CCC)C1CCc2cccc(O)c2C1 (stereo unspecified) |  | 1.58%
Ic1ccccc1CNC1C2CCN(CC2)C1C(c1ccccc1)c1ccccc1 (stereo unspecified) | 1 µM (active) | 
C[C@H]1CC[C@]2(NC1)O[C@H]1C[C@H]3[C@@H]4CC[C@H]5C[C@@H](O[C@@H]6O[C@H](CO)[C@H](O[C@@H]7O[C@H](CO)[C@@H](O)[C@H](O[C@@H]8OC[C@@H](O)[C@H](O)[C@H]8O)[C@H]7O[C@@H]7O[C@H](CO)[C@@H](O)[C@H](O)[C@H]7O)[C@H](O)[C@H]6O)CC[C@]5(C)[C@H]4CC[C@]3(C)[C@H]1[C@@H]2C | 15.8 µM (active) | 
